Structures can show the parent of a compound that is named as a salt.

For this assay, the system named is Saccharomyces cerevisiae BY4741 SeMeCo community. As to the kind of experiment: z-score of subpopulation abundance vs DMSO median, subpopulation auxotrophic for H; higher = larger share of this subpopulation than in DMSO controls. To be noted: 10 µM; 24 h; SM minimal medium; subpopulation (auxotrophy): H. On the procedure: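 Fluorescent four-plasmid SeMeCo (self-establishing metabolically cooperating S. cerevisiae BY4741 community; plasmids pH-mRuby2, pL-mWasabi, pU-eCFP, pM-TagRFP657) was grown 24 h in minimal SM medium with each Selleck FDA-approved drug at 10 µM in 384-well plates. Cells were fixed and imaged by high-content confocal microscopy. For each auxotrophic subpopulation (and the prototroph), a z-score gives the deviation from the DMSO vehicle-control population median.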
Turning to `COc1cc([C@@H]2c3cc4c(cc3[C@@H](O[C@@H]3O[C@@H]5CO[C@@H](C)O[C@H]5[C@H](O)[C@H]3O)[C@H]3COC(=O)[C@H]23)OCO4)cc(OC)c1O` [Etoposide], the “z-score of subpopulation abundance” value was 0.15.

In the case of `CCOC(=O)c1c(CSc2ccccc2)n(C)c2cc(Br)c(O)c(CN(C)C)c12` [Arbidol HCl], the “z-score of subpopulation abundance” value is 0.13.

Turning to `CN[C@H]1CC[C@@H](c2ccc(Cl)c(Cl)c2)c2ccccc21` [Sertraline HCl], the “z-score of subpopulation abundance” value is -1.14.

Regarding `COc1cc(N)c(Cl)cc1C(=O)NC1CCN(CCCOc2ccc(F)cc2)CC1OC` (stereo not given) [Cisapride hydrate], the “z-score of subpopulation abundance” value was 0.05.

Regarding `OC[C@H]1O[C@H](OCC2O[C@@H](O)[C@H](O)[C@@H](O)[C@@H]2O)[C@H](O)[C@@H](O)[C@H]1O` (stereo not given in full) [Melibiose], the “z-score of subpopulation abundance” value was -0.36.

For the compound `COc1cc(Cc2cnc(N)nc2N)cc(OC)c1OC` [Trimethoprim], the “z-score of subpopulation abundance” value is -0.5.

Turning to `COc1ccc(Cc2cnc(N)nc2N)cc1OC` [Diaveridine], the “z-score of subpopulation abundance” value is -0.11.

Regarding `O=C1CN(/N=C/c2ccc(-c3ccc([N+](=O)[O-])cc3)o2)C(=O)N1` [Dantrolene sodium hemiheptahydrate], the “z-score of subpopulation abundance” value turned out to be 2.07.

As for `CNCCCN1c2ccccc2CCc2ccccc21` [Desipramine Hydrochloride], the “z-score of subpopulation abundance” value came to 0.31.

For the compound `CCn1cc(C(=O)O)c(=O)c2ccc(C)nc21` [Nalidixic acid], the “z-score of subpopulation abundance” value was -0.95.

On to `C[C@@H](O)[C@H]1C(=O)N2C(C(=O)O)=C(S[C@@H]3CN[C@H](C(=O)N(C)C)C3)[C@H](C)[C@H]12` [Meropenem Trihydrate], for which the “z-score of subpopulation abundance” value came out at 1.09.

For `Oc1c(Cl)cc(Cl)cc1Sc1cc(Cl)cc(Cl)c1O` [Bithionol], the “z-score of subpopulation abundance” value worked out at 6.

Consider `C[C@]12CC[C@@H]3c4ccc(OC(=O)c5ccccc5)cc4CC[C@H]3[C@@H]1CC[C@@H]2O` [Estradiol Benzoate], for which the “z-score of subpopulation abundance” value was -0.36.

With `CO/N=C(\C(=O)N[C@@H]1C(=O)N2C(C(=O)OCOC(=O)C(C)(C)C)=C(/C=C\c3scnc3C)CS[C@H]12)c1csc(N)n1` [Cefditoren Pivoxil], the “z-score of subpopulation abundance” value was 0.56.

Take `Oc1c(Br)cc(Br)c2cccnc12` [Broxyquinoline]: the “z-score of subpopulation abundance” value came to 11.6.

As for `O=C(O)c1ccccc1C(=O)Nc1ccc(S(=O)(=O)Nc2nccs2)cc1` [Phthalylsulfathiazole], the “z-score of subpopulation abundance” value is -0.26.

With `CN(CCN1CCC(OC(=O)Nc2ccccc2-c2ccccc2)CC1)C(=O)c1ccc(CN2CCC(C(N)=O)CC2)cc1` [Revefenacin], the “z-score of subpopulation abundance” value was -0.6.

Take `O=C1CN(/N=C/c2ccc(-c3ccc([N+](=O)[O-])cc3)o2)C(=O)N1` [Dantrolene sodium]: the “z-score of subpopulation abundance” value is 0.84.

As to `COc1ccccc1OCC(O)CN1CCN(CC(=O)Nc2c(C)cccc2C)CC1` (stereo not given) [Ranolazine], the “z-score of subpopulation abundance” value is -0.13.

Consider `NC(=O)c1ncn([C@@H]2O[C@H](CO)[C@@H](O)[C@H]2O)n1` [Ribavirin], for which the “z-score of subpopulation abundance” value was -0.52.

On to `CN[C@@H]1[C@@H](O)[C@@H](O[C@@H]2[C@@H](O)[C@H](O[C@H]3OC(CN)=CC[C@H]3N)[C@@H](N)C[C@H]2N)OC[C@]1(C)O` [Sisomicin sulfate], for which the “z-score of subpopulation abundance” value was -0.72.

For the compound `O=C1CCc2cc(OCCCCc3nnnn3C3CCCCC3)ccc2N1` [Cilostazol], the “z-score of subpopulation abundance” value is 0.02.

Take `NCC[C@H](O)C(=O)N[C@@H]1C[C@H](N)[C@@H](O[C@H]2O[C@H](CN)[C@@H](O)[C@H](O)[C@H]2O)[C@H](O)[C@H]1O[C@H]1O[C@H](CO)[C@@H](O)[C@H](N)[C@H]1O` [Amikacin disulfate]: the “z-score of subpopulation abundance” value is -0.3.

For the compound `CCc1nn(CCCN2CCN(c3cccc(Cl)c3)CC2)c(=O)n1CCOc1ccccc1` [Nefazodone hydrochloride], the “z-score of subpopulation abundance” value is 2.06.

Take `CN1CC2c3ccccc3Oc3ccc(Cl)cc3C2C1` (stereo not given) [Asenapine maleate]: the “z-score of subpopulation abundance” value was -0.64.

Regarding `Cc1c(Nc2ncccc2C(=O)O)cccc1C(F)(F)F` [Flunixin Meglumin], the “z-score of subpopulation abundance” value is -0.33.

On to `C/C(=C\C(=O)OCCCCCCCCC(=O)O)C[C@@H]1OC[C@H](C[C@@H]2O[C@H]2[C@@H](C)[C@H](C)O)[C@@H](O)[C@H]1O` [Mupirocin calcium], for which the “z-score of subpopulation abundance” value came to 0.77.

For the compound `COc1cccc(-c2c(C)n(Cc3c(F)cccc3C(F)(F)F)c(=O)n(C[C@H](NCCCC(=O)O)c3ccccc3)c2=O)c1F` [Elagolix Sodium], the “z-score of subpopulation abundance” value amounted to 1.38.

Consider `CCCCCOc1ccc(-c2cc(-c3ccc(C(=O)N[C@H]4C[C@@H](O)[C@@H](O)NC(=O)[C@@H]5[C@@H](O)[C@@H](C)CN5C(=O)[C@H]([C@H](O)CC(N)=O)NC(=O)[C@H]([C@H](O)[C@@H](O)c5ccc(O)c(OS(=O)(=O)O)c5)NC(=O)[C@@H]5C[C@@H](O)CN5C(=O)[C@H]([C@@H](C)O)NC4=O)cc3)no2)cc1` [Micafungin Sodium], for which the “z-score of subpopulation abundance” value was 27.4.

As to `CN1CCc2cc3c(cc2C(=O)Cc2ccc4c(c2C1)OCO4)OCO3` [Protopine], the “z-score of subpopulation abundance” value is 0.05.

In the case of `Nc1nc2c(ncn2COC(CO)CO)c(=O)[nH]1` [Ganciclovir], the “z-score of subpopulation abundance” value is -0.43.

For `Nc1ccc2cc3ccc(N)cc3nc2c1` [Proflavine], the “z-score of subpopulation abundance” value was 4.14.

On to `COc1ccc2[nH]c([S+]([O-])Cc3ncc(C)c(OC)c3C)nc2c1` (stereo not given) [Omeprazole], for which the “z-score of subpopulation abundance” value was determined as 1.65.

In the case of `CCN(CC)CCOc1ccc(C(=C(Cl)c2ccccc2)c2ccccc2)cc1` [Clomifene citrate], the “z-score of subpopulation abundance” value turned out to be 0.53.

In the case of `CCOc1cc(N)c(Cl)cc1C(=O)NCC1CN(Cc2ccc(F)cc2)CCO1` (stereo not given) [Mosapride Citrate], the “z-score of subpopulation abundance” value is -0.34.

Regarding `COc1c(N2C[C@@H]3CCCN[C@@H]3C2)c(F)cc2c(=O)c(C(=O)O)cn(C3CC3)c12` [Moxifloxacin HCl], the “z-score of subpopulation abundance” value amounted to 0.53.

As to `C=C[C@H]1CN2CC[C@H]1C[C@H]2[C@H](O)c1ccnc2ccc(OC)cc12` [Quinine HCl Dihydrate], the “z-score of subpopulation abundance” value worked out at 0.07.

On to `Cc1cccc(C)c1NC(=O)C1CCCCN1C` (stereo not given) [Mepivacaine], for which the “z-score of subpopulation abundance” value is -1.62.

Take `CC[C@@H]([C@H](C)O)n1ncn(-c2ccc(N3CCN(c4ccc(OC[C@@H]5CO[C@@](Cn6cncn6)(c6ccc(F)cc6F)C5)cc4)CC3)cc2)c1=O` [Posaconazole]: the “z-score of subpopulation abundance” value came to 16.6.

Turning to `Nc1ccc(S(=O)(=O)Nc2nccs2)cc1` [Sulfathiazole], the “z-score of subpopulation abundance” value is -1.09.

The values are drawn from the supplement of paper PMC8975748.
